In article PMC5540273 (PLoS ONE, 2017):

Tests used:
Settings in all cases: concentration: 1 μM, replicates: in singlicate; n = 1
[1] = test system: RPS6KA4(Kin.Dom.1-N-terminal)
[2] = test system: RPS6KA4(Kin.Dom.2-C-terminal)
[3] = test system: RPS6KA5(Kin.Dom.1-N-terminal)
[4] = test system: RPS6KA5(Kin.Dom.2-C-terminal)
[5] = test system: T1, RSK1(Kin.Dom.1-N-terminal)
T1 construct: gene RPS6KA1

[6] = test system: T2, RSK1(Kin.Dom.2-C-terminal)
T2 construct: gene RPS6KA1

[7] = test system: T3, RSK2(Kin.Dom.1-N-terminal)
T3 construct: gene RPS6KA3

[8] = test system: T4, RSK2(Kin.Dom.2-C-terminal)
T4 construct: gene RPS6KA3

[9] = test system: T5, RSK3(Kin.Dom.1-N-terminal)
T5 construct: gene RPS6KA2

[10] = test system: T6, RSK3(Kin.Dom.2-C-terminal)
T6 construct: gene RPS6KA2
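Note: KINOMEscan kinase panel screen.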

Row | SMILES | %Inh [1] [%] | %Inh [2] [%] | %Inh [3] [%] | %Inh [4] [%] | %Inh [5] [%] | %Inh [6] [%] | %Inh [7] [%] | %Inh [8] [%] | %Inh [9] [%] | %Inh [10] [%]
1 | Cl.Cl.NCC(NCc1ccc(-c2ccnc3[nH]ccc23)s1)c1ccccc1 (centres unmarked) [GSK1321565] | 16 | 57 | 32 | 53 | 25 | 0 | 36 | 0 | 39 | 14
2 | Oc1cc(Nc2ccnc3cc(I)ccc23)ccc1F [GW552771] | 0 | 0 | 5 | 0 | 0 | 29 | 13 | 26 | 0 | 0
3 | CNC(=O)c1ccccc1Nc1nc(Nc2ccc(N3CCOCC3)cc2)ncc1Cl.Cl [GSK1576028] | 99.7 | 0 | 90 | 44 | 100 | 54 | 100 | 0 | 99.3 | 25
4 | COCCOCCOc1cc2ncc3c4ccc(C#N)cc4[nH]c3c2cc1OC | 0 | 0 | 0 | 44 | 0 | 0 | 79 | 2 | 46 | 8
5 | CN(c1ccc(NC(=O)Nc2cc(C(F)(F)F)ccc2F)cc1)c1ccnc(Nc2ccc(S(N)(=O)=O)cc2)n1 [GW809893] | 26 | 1 | 14 | 4 | 100 | 0 | 8 | 28 | 35 | 0
6 | Cc1cccc(NC(=O)Nc2ccc(Oc3ncnc4ccn(C)c34)cc2)c1 | 0 | 0 | 0 | 0 | 0 | 0 | 0 | 2 | 0 | 0
7 | COc1cc(Nc2ncc3c(C)nc(-c4cc5ccccc5[nH]4)n3n2)cc(OC)c1OC [GW869516] | 44 | 0 | 0 | 7 | 91.7 | 0 | 49 | 32 | 66 | 0
8 | O=C(Nc1ccccc1F)NC1CCN(c2ccnc(Nc3ccc(F)cc3)n2)CC1 [GSK1379800] | 9 | 0 | 0 | 26 | 19 | 0 | 0 | 0 | 0 | 0
9 | COc1cc(Nc2nccc(N3CCC(NC(=O)Nc4cccc(C(C)=O)c4)C3)n2)cc(OC)c1OC (centres unmarked) [GSK1379753] | 7 | 0 | 9 | 6 | 15 | 5 | 10 | 67 | 17 | 0
10 | O=C(Nc1n[nH]c2nc(-c3ccc(O)cc3)ccc12)C1CC1 [SB-710363] | 8 | 99.5 | 0 | 53 | 14 | 64 | 52 | 0 | 12 | 0
11 | Cc1ccc(S(=O)(=O)Nc2ccc(Nc3nccc(Nc4cccc5[nH]ncc45)n3)cc2)cc1 [GSK581271] | 0 | 0 | 0 | 0 | 1 | 14 | 15 | 0 | 5 | 0
12 | Cn1cc(-c2ccc3c(c2)CCN3C(=O)Cc2cccc(Cl)c2)c2c(N)ncnc21 [GSK2606590] | 22 | 0 | 40 | 0 | 4 | 0 | 1 | 0 | 16 | 0
13 | Cl.Cl.NCC(NC(=O)c1cc(-c2ccccc2)c(-c2ccnc3[nH]ccc23)s1)c1ccccc1 (centres unmarked) [GSK1321561] | 24 | 0 | 4 | 0 | 0 | 62 | 14 | 61 | 0 | 0
14 | COc1ccc(Nc2nccc(N3CCC(NC(=O)Nc4cccc(OC)c4)C3)n2)cc1 (centres unmarked) [GSK1379742] | 15 | 0 | 10 | 0 | 0 | 0 | 15 | 1 | 0 | 0
15 | CN1CCN(CCCNc2nccc(-c3c(-c4ccc(F)cc4)nn4cc(C(F)(F)F)ccc34)n2)CC1 [GW621581] | 10 | 0 | 26 | 0 | 0 | 44 | 0 | 17 | 10 | 0
16 | Cc1cccc(Nc2nc(N[C@H]3CCNC3)ncc2C(N)=O)c1.Cl [GSK2197149] | 0 | 0 | 2 | 0 | 22 | 31 | 31 | 0 | 23 | 4

Row | SMILES | %Inh [1] [%] | %Inh [2] [%] | %Inh [3] [%] | %Inh [4] [%] | %Inh [5] [%] | %Inh [6] [%] | %Inh [7] [%] | %Inh [8] [%] | %Inh [9] [%] | %Inh [10] [%]
17 | Nc1ncnc2c1nc(-c1ccccc1)n2-c1ccccc1 [SKF-97293] | 9 | 10 | 16 | 11 | 19 | 0 | 40 | 27 | 18 | 0
18 | O=C(Nc1cccc(-c2nn3ccccc3c2-c2ccnc(Nc3cccc(F)c3)n2)c1)c1c(F)ccc(F)c1Cl [GSK357952] | 15 | 0 | 28 | 20 | 63 | 14 | 18 | 8 | 24 | 0
19 | O=C(O)C(F)(F)F.O=C(O)C(F)(F)F.O=c1[nH]ccc2nc(N[C@@H]3CCCNC3)nc(Nc3ccc(S(=O)(=O)N4CCOCC4)cc3)c12 [GSK2177277] | 98.7 | 98.5 | 77 | 74 | 96 | 75 | 99.7 | 11 | 99.3 | 90.2
20 | C[C@@H]1CC[C@@H](C(=O)Nc2ccccc2)CN1c1cc(-c2ccc3c(N)n[nH]c3c2)nc(N)n1 [GSK2286062] | 4 | 0 | 6 | 2 | 14 | 3 | 7 | 19 | 2 | 24
21 | O=C(NC1CCN(c2ccnc(Nc3ccc(F)cc3)n2)C1)c1cc2ccccc2s1 (centres unmarked) [GSK1379716] | 17 | 0 | 29 | 0 | 22 | 13 | 4 | 0 | 20 | 4
22 | CCn1c(-c2nonc2N)nc2c(C#CC(C)(C)O)nc(OC[C@H](N)c3ccccc3)cc21 [GSK943949] | 0 | 57 | 6 | 0 | 59 | 0 | 0 | 0 | 0 | 0
23 | CC(C)(C)c1ccc2nccc(Nc3cccc(O)c3)c2c1 [GW856795] | 0 | 0 | 0 | 0 | 0 | 0 | 0 | 49 | 19 | 30
24 | Fc1ccc(-c2ncn(C3CCNCC3)c2-c2ccnc(Oc3ccc(-c4ccccc4)cc3)n2)cc1 [SB-245391] | 12 | 0 | 0 | 6 | 27 | 0 | 34 | 41 | 0 | 0
25 | COc1ccc(Nc2nccc(NCCNC(=O)c3cc4ccccc4s3)n2)cc1 [GSK1379896] | 0 | 0 | 3 | 0 | 0 | 0 | 0 | 23 | 0 | 0
26 | CN(C)S(=O)(=O)c1cc(-c2ccc3nccc(-c4cccc(S(N)(=O)=O)c4)c3c2)cnc1N [GSK1669921] | 15 | 0 | 16 | 0 | 0 | 10 | 21 | 76 | 2 | 28
27 | FC(F)(F)c1ccc(/C=C/c2cncnc2Nc2ccc3[nH]c(Cc4ccccc4)nc3c2)cc1 [GW709199] | 25 | 0 | 0 | 6 | 3 | 0 | 11 | 48 | 13 | 0
28 | Cl.c1ccc(-c2ccc3c(Nc4ccc5[nH]ccc5c4)ccnc3c2)nc1 [GW440138] | 0 | 0 | 0 | 3 | 0 | 0 | 0 | 0 | 0 | 15
29 | COc1cccc(NC(=O)NC2CCN(c3ccnc(Nc4cc(OC)c(OC)c(OC)c4)n3)C2)c1 (centres unmarked) [GSK1379763] | 0 | 0 | 0 | 35 | 12 | 4 | 0 | 8 | 12 | 0
30 | CC(=O)Nc1nc2cnc(Nc3cc(NC(=O)c4cccc(C5(C#N)CC5)c4Cl)ccc3C)nc2s1 | 0 | 0 | 14 | 5 | 0 | 25 | 0 | 0 | 0 | 10
31 | CSc1cccc2c(-c3ccncn3)c(-c3ccc(F)cc3)nn12 [GW514786] | 28 | 0 | 3 | 7 | 5 | 38 | 0 | 11 | 11 | 0
32 | CCCCc1nn2ncccc2c1-c1ccnc(Nc2ccc(N3CCN(C)CC3)cc2)n1 [GW684941] | 8 | 0 | 0 | 43 | 0 | 31 | 71 | 20 | 5 | 0
